# Hits are enriched below; roughly 2.2% of the tested compounds scored in any of these assays.
# LGR2 inh: blocks bursicon-induced cAMP signaling via Drosophila LGR2. HEK293 LGR2, CRE-luciferase, bursicon-stimulated, 4 h. inhibition, % at 9.99 µM. 380,000 compounds, 0.35% hits;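 active = drop in luminescence signal, shown as inhibition above about 50% in the replicate tests, limit read from the data, passing the limit was not always enough; inconclusive = probably only some replicates passing the limit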;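 also: agonist challenge used bursicon conditioned medium at about half maximal strength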
# PAX8 reporter: inhibitors of PAX8 transcriptional activity in RMG-I cells | 360,000 compounds, 1.2% hits | inhibition, % at 12.6 µM | RMG-I TPO-luciferase reporter, SteadyGlo, 24 h;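 active = mean replicate inhibition at least 60% with every replicate also reaching 60%; inconclusive = only one of the two criteria is met; inactive = mean below 60% and not all replicates reaching 60%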;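 also: luciferase light reporting Pax8 driven TPO promoter activity; plate controls were median of neutral control wells for no effect and mitoxantrone controls for full effect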
# EBV LMP1 NFkB: inhibitors of Epstein-Barr LMP1-induced NF-kappaB reporter; inhibition, % at 12.5 µM; LMP1-induced NF-kappaB luciferase reporter cells, luminescence; 350,000 compounds, 0.69% hits; in the data active = inhibition above about 41%; inconclusive = no clear call, values can overlap the other calls;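 also: 0% = neutral control wells and 100% = reference inhibitor control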
# MITF TRPM1 inh: inhibitors of MITF-driven TRPM1 promoter in melanoma cells; SK-MEL-5 TRPM1 promoter luciferase, 24 h; inhibition, % at 12.5 µM; 330,000 compounds, 0.83% hits; AID 488899;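 active = mean inhibition across replicates of 60% or more, whatever share of single replicates reaches that level; inconclusive = some that reach 60%, reason not given; inactive = mean inhibition across replicates below 60%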
# EWS-Fli inh: inhibitors of EWS/Fli oncoprotein transcriptional activity; A673 NR0B1-luciferase reporter, viability-normalised; inhibition, % at 12.6 µM; 350,000 compounds, 0.67% hits; AID 651661;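 active = mean inhibition of at least 50% after viability correction, with every replicate also passing that limit; inconclusive = mean reaches 50% but only one of two replicates passes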;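 also: firefly luciferase signal divided by Alamar Blue viability fluorescence both relative to DMSO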
# Shn3 inh set2: inhibitors of Schnurri-3 3'UTR reporter in osteoblasts. inhibition, % at 12.5 µM. Clone20 osteoblast Shn3 3'UTR firefly luciferase, 24 h. 360,000 compounds, 0.52% hits;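 active = mean inhibition of at least 75% with every replicate also reaching 75%; inconclusive = mean inhibition at least 75% but some replicate below; inactive = mean inhibition below 75%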;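 also: 0% = median of neutral control wells and 100% = pilot-screen positive control compound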
# Starred values were filed as active, the others as inactive; ? = inconclusive; . = no result shown.
SMILES,LGR2 inh,PAX8 reporter,EBV LMP1 NFkB,MITF TRPM1 inh,EWS-Fli inh,Shn3 inh set2
Cc1ccc(S(=O)(=O)Nc2ccc3c(c2)C(=O)N([C@H](C)CO)C[C@@H](C)[C@H](CN(C)Cc2ccc(Cl)c(Cl)c2)OCCCC[C@@H](C)O3)cc1,3,?,.,.,-9,.
CC(=O)CC1c2ccccc2C=C(c2ccsc2)N1c1ccc(-c2cccs2)cc1 (configuration not stated),13,75*,.,.,17,.
C[C@H](CO)N1C[C@H](C)[C@H](CN(C)C(=O)Nc2ccc(F)cc2)Oc2cc(/C=C/c3ccccc3)ccc2S1(=O)=O,.,.,.,.,10,.
CC(C(=O)O)c1ccc(N2Cc3ccccc3C2=O)cc1 (configuration not stated),.,42,30,12,51*,-31
O=C(C[C@@H]1CC[C@@H]2[C@H](COC[C@@H](O)CN2Cc2ccc(Oc3ccccc3)cc2)O1)N1CCc2ccccc2C1,-6,45,.,.,27,.
CCC(=O)N1[C@@H](CO)[C@@H](c2ccc(-c3ccccc3C)cc2)C12CN(C(C)=O)C2,-31,.,.,.,7,.
C[C@@H]1CN([C@@H](C)CO)C(=O)Cc2cc(NC(=O)Cc3ccccc3)ccc2O[C@H]1CN(C)Cc1ccc(Oc2ccccc2)cc1,13,72*,.,.,4,.
CCOc1ccc(C(CC(=O)O)NC(=O)C2c3ccccc3Oc3ccccc32)cc1 (configuration not stated),-8,9,-10,14,1,0
CC=Cc1ccc2n(c1=O)C[C@H]1[C@H](CO)[C@@H](C(=O)NC3CCC3)[C@@H]2N1C(=O)c1cnccn1 (mixture of isomers),7,.,.,.,-3,.
O=C(NN=C(c1ccccc1)c1ccccn1)c1ccccc1,.,77*,7,67*,-2,84*
C[C@H]1CN([C@@H](C)CO)S(=O)(=O)c2ccc(C#Cc3ccc(F)cc3)cc2O[C@@H]1CN(C)C(=O)NC1CCCC1,13,.,.,.,37,.
Cc1cc(CN(C)C(=O)c2cc(COc3ccc4ncccc4c3)on2)on1,12,91*,23,10,-1,79
CN1OC[C@@H]2CN(C(=S)Nc3cc(C(F)(F)F)cc(C(F)(F)F)c3)[C@H](c3ccccc3Br)C[C@@H]21,8,84*,.,.,10,.
CC(C)NC(=O)N[C@@H]1C=C[C@@H](CC(=O)N2CCCCC2)O[C@H]1CO,-9,-15,.,.,1,.
Cn1cc([N+](=O)[O-])c(C(=O)Nc2nc(-c3ccc(Cl)cc3)cs2)n1,.,.,-5,83*,.,41
COc1ccc(CN(C)C[C@@H]2OCCCC[C@@H](C)Oc3ccc(NC(=O)Nc4cccc5ccccc45)cc3C(=O)N([C@@H](C)CO)C[C@H]2C)cc1,13,10,.,.,64*,.
C[C@H]1CN([C@@H](C)CO)C(=O)c2cccc(NC(=O)Nc3ccccc3)c2O[C@@H]1CN(C)Cc1ccc(-c2ccccc2)cc1,-6,-29,.,.,-10,.
COc1ccc(CCNC(=O)CSC(=O)c2ccccc2)cc1OC,-3,12,43*,-4,-6,-12
CO[C@H]1CN(C)C(=O)c2ccc(NS(C)(=O)=O)cc2OC[C@H](C)N(C(=O)C2CCCC2)C[C@@H]1C,3,1,.,.,1,.
Cc1nnc(Sc2cc(NCCO)c([N+](=O)[O-])c3nonc23)s1,-1,30,-2,67*,1,34
Cc1ccc(S(=O)(=O)N2[C@H](c3ccc(Cl)cc3)CC(=O)[C@@H]3CN(S(=O)(=O)c4ccccc4C)[C@H](c4ccc(Cl)cc4)C[C@@H]32)cc1,15,29,.,.,5,64
CCCOc1cc(NCc2ccccc2)c2ncn(C(C)C)c2c1,20,25,-30,-7,9,6
Cc1cccc(-c2ccc([C@H]3[C@@H](CO)N4CCCCN(S(=O)(=O)c5cccc(C)c5)C[C@H]34)cc2)c1,11,-19,.,.,21,.
Cc1ccc(/C=C/C(=O)N2CCN(S(=O)(=O)c3ccc(C)c(C)c3)CC2)o1,-2,11,5,1,.,33
COC1(OC)N=C(N)C2(C#N)C(c3ccc(F)cc3)C12C#N (configuration not stated),.,.,2,-13,.,1
SMILES,LGR2 inh,PAX8 reporter,EBV LMP1 NFkB,MITF TRPM1 inh,EWS-Fli inh,Shn3 inh set2
Cc1cccc(-c2ccc([C@H]3[C@H](CO)N4CCCCN(S(=O)(=O)c5ccccc5C)C[C@@H]34)cc2)c1,21,86*,.,.,24,.
C[C@H](CO)N1C[C@H](C)[C@H](CN(C)C(=O)C2CCCCC2)OCCCC[C@H](C)Oc2ccc(NS(=O)(=O)c3ccc(Cl)cc3)cc2C1=O,12,?,.,.,9,.
CCCN(CC)c1ncnc2[nH]ncc12,17,-41,43*,-17,-8,-17
COc1ccc(CN(C)C[C@H]2Oc3c(NS(=O)(=O)c4ccc(C)cc4)cccc3C(=O)N([C@@H](C)CO)C[C@H]2C)cc1,4,2,.,.,1,.
O=C(CCCN1C(=O)/C(=C/c2cccs2)SC1=S)Nc1cccc(O)c1,-1,67*,5,-5,12,8
CO[C@H]1CN(C)C(=O)c2ccc(NC(C)=O)cc2OC[C@H](C)N(C(=O)c2ccccc2F)C[C@@H]1C,-2,-19,.,.,7,.
O=C(Nc1ccc(N2CCCCC2)cc1)c1ccc([N+](=O)[O-])o1,-12,16,-95,52,-1,71
CCCCC[n+]1ccn(C2=C([O-])c3ccccc3C(=O)/C2=N\S(=O)(=O)c2ccc(Br)cc2)c1,.,17,3,85*,4,-7
O=C(Nc1ccccc1)Nc1cc(OCC(F)(F)F)cc(OCC(F)(F)F)c1,30,95*,-5,85*,44,93*
Cc1noc(C)c1S(=O)(=O)Nc1ccc2c(c1)C(=O)N([C@@H](C)CO)C[C@@H](C)[C@@H](CN(C)Cc1ccc(Cl)c(Cl)c1)OCCCC[C@@H](C)O2,1,65*,.,.,14,.
CN(Cc1ccccc1)N=Nc1ccccc1,-13,6,-7,.,-9,-22
Nc1nc(CCl)nc(Nc2ccc3ccccc3c2)n1,-100,98*,-4,15,53*,-72
CC(=O)N1CCCCN2[C@H](C1)[C@H](c1ccc(-c3cccc(C)c3)cc1)[C@@H]2CO,-1,74*,.,.,7,.
COc1ccc(C(=O)N/N=C/c2ccc(OC)c(CN3CCN(c4ccc(F)cc4)CC3)c2)cc1,.,144*,-2,-8,-3,-23
COc1ccc(S(=O)(=O)N2CCCC2CNC(=O)C(=O)Nc2ccc(C)cc2)cc1 (configuration not stated),10,7,-1,-2,3,-6
CO[C@@H]1CN(C)C(=O)c2ccc(NS(=O)(=O)c3ccc(C)cc3)cc2OC[C@@H](C)N(C(=O)NC(C)C)C[C@H]1C,1,.,.,.,-4,.
Cc1cc(C)nc(Sc2nc(Nc3ccccc3)nc(Sc3nc(C)cc(C)n3)n2)n1,0,61*,3,-8,.,7
CCCC#Cc1ccc([C@@H]2[C@H](C#N)N(S(=O)(=O)c3cccc(F)c3)[C@H]2CO)cc1,-12,83*,.,.,20,.
COc1cc(/C=C2/CC/C(=C/c3ccc(O)c(OC)c3)C2=O)ccc1O,-1,71*,-1,14,59*,-4
CCSc1nc(-c2ccccc2)nc(C(Cl)Cl)n1,23,96*,67*,96*,50,23
CCC(=O)N1CCN(c2ccc(NC(=O)c3ccc([N+](=O)[O-])o3)cc2)CC1,5,90*,-1,80*,54*,?
